Experiments:
Assay in all cases: PBM; 200 nM protein, PBS
Conditions in all cases: dsDNA, one strand shown
[1] = molecular target: HESX1 (Homo sapiens, UniProt Q9UBX0 95-180, R165K)
[2] = molecular target: HOXB4 (Homo sapiens, UniProt P17483 148-234)
[3] = molecular target: SHOX (Homo sapiens, UniProt O15266 103-189)
[4] = molecular target: HOXB4 (Homo sapiens, UniProt P17483 148-234, V174I)
[5] = molecular target: ALX1 (Homo sapiens, UniProt Q15699 118-204, L144V)
[6] = molecular target: ALX3 (Homo sapiens, UniProt O95076 139-225, N203Q)
[7] = molecular target: SHOX (Homo sapiens, UniProt O15266 103-189, R173C)
[8] = molecular target: ALX1 (Homo sapiens, UniProt Q15699 118-204, L144R)
[9] = molecular target: ALX3 (Homo sapiens, UniProt O95076 139-225)
[10] = molecular target: PROP1 (Homo sapiens, UniProt O75360 56-141)
[11] = molecular target: HESX1 (Homo sapiens, UniProt Q9UBX0 95-180, R109Q)
[12] = molecular target: PROP1 (Homo sapiens, UniProt O75360 56-141, R99H)
[13] = molecular target: ALX3 (Homo sapiens, UniProt O95076 139-225, L168Q)
[14] = molecular target: ALX3 (Homo sapiens, UniProt O95076 139-225, L168V)
[15] = molecular target: PROP1 (Homo sapiens, UniProt O75360 56-141, F88S)
[16] = molecular target: HESX1 (Homo sapiens, UniProt Q9UBX0 95-180, F115L)
[17] = molecular target: ALX1 (Homo sapiens, UniProt Q15699 118-204)
[18] = molecular target: ALX3 (Homo sapiens, UniProt O95076 139-225, N203S)
[19] = molecular target: HESX1 (Homo sapiens, UniProt Q9UBX0 95-180)
[20] = molecular target: HESX1 (Homo sapiens, UniProt Q9UBX0 95-180, P111T)
HESX1 (Homo sapiens, UniProt Q9UBX0 95-180, P111T), sequence (Q9UBX0 95-180 P111T): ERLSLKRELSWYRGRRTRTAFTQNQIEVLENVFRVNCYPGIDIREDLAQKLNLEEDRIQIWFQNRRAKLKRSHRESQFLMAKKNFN

PROP1 (Homo sapiens, UniProt O75360 56-141, F88S), sequence (O75360 56-141 F88S): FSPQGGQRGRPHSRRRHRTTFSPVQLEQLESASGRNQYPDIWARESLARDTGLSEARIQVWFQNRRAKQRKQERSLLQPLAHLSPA
ALX3 (Homo sapiens, UniProt O95076 139-225, L168V), sequence (O95076 139-225 L168V): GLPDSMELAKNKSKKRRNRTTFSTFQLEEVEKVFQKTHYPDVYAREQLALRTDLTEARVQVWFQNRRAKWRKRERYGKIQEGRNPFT
ALX3 (Homo sapiens, UniProt O95076 139-225, N203Q), sequence (O95076 139-225 N203Q): as the sequence (O95076 139-225 L168V) above, with V30L, N65Q counted along it
ALX3 (Homo sapiens, UniProt O95076 139-225, N203S), sequence (O95076 139-225 N203S): as the sequence (O95076 139-225 L168V) above, with V30L, N65S counted along it
PROP1 (Homo sapiens, UniProt O75360 56-141), sequence (O75360 56-141): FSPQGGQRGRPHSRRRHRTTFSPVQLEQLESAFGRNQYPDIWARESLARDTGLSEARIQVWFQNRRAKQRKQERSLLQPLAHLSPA
ALX1 (Homo sapiens, UniProt Q15699 118-204, L144V), sequence (Q15699 118-204 L144V): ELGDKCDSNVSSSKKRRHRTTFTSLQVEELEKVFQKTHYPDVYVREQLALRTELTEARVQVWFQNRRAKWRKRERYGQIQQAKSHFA
HESX1 (Homo sapiens, UniProt Q9UBX0 95-180, R109Q), sequence (Q9UBX0 95-180 R109Q): as the sequence (Q9UBX0 95-180 P111T) above, with R15Q, T17P counted along it
PROP1 (Homo sapiens, UniProt O75360 56-141, R99H), sequence (O75360 56-141 R99H): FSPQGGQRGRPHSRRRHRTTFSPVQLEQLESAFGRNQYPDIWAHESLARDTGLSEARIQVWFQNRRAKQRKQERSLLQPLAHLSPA
HESX1 (Homo sapiens, UniProt Q9UBX0 95-180, R165K), sequence (Q9UBX0 95-180 R165K): as the sequence (Q9UBX0 95-180 P111T) above, with T17P, R71K counted along it
ALX3 (Homo sapiens, UniProt O95076 139-225), sequence (O95076 139-225): as the sequence (O95076 139-225 L168V) above, with V30L counted along it
HESX1 (Homo sapiens, UniProt Q9UBX0 95-180, F115L), sequence (Q9UBX0 95-180 F115L): as the sequence (Q9UBX0 95-180 P111T) above, with T17P, F21L counted along it
ALX1 (Homo sapiens, UniProt Q15699 118-204, L144R), sequence (Q15699 118-204 L144R): as the sequence (Q15699 118-204 L144V) above, with V27R counted along it
SHOX (Homo sapiens, UniProt O15266 103-189, R173C), sequence (O15266 103-189 R173C): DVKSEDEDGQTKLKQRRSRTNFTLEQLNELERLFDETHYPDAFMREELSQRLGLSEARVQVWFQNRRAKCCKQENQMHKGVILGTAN
SHOX (Homo sapiens, UniProt O15266 103-189), sequence (O15266 103-189): as the sequence (O15266 103-189 R173C) above, with C71R counted along it
HOXB4 (Homo sapiens, UniProt P17483 148-234), sequence (P17483 148-234): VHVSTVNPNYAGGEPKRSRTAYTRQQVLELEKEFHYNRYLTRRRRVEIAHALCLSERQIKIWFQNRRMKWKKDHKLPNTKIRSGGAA
HESX1 (Homo sapiens, UniProt Q9UBX0 95-180), sequence (Q9UBX0 95-180): as the sequence (Q9UBX0 95-180 P111T) above, with T17P counted along it
ALX1 (Homo sapiens, UniProt Q15699 118-204), sequence (Q15699 118-204): as the sequence (Q15699 118-204 L144V) above, with V27L counted along it
ALX3 (Homo sapiens, UniProt O95076 139-225, L168Q), sequence (O95076 139-225 L168Q): as the sequence (O95076 139-225 L168V) above, with V30Q counted along it
HOXB4 (Homo sapiens, UniProt P17483 148-234, V174I), sequence (P17483 148-234 V174I): as the sequence (P17483 148-234) above, with V27I counted along it

Row | Sequence | binding signal [1] | binding signal [2] | binding signal [3] | binding signal [4] | binding signal [5] | binding signal [6] | binding signal [7] | binding signal [8] | binding signal [9] | binding signal [10] | binding signal [11] | binding signal [12] | binding signal [13] | binding signal [14] | binding signal [15] | binding signal [16] | binding signal [17] | binding signal [18] | binding signal [19] | binding signal [20]
1 | ATTAATGA | 11.4 upbm affinity estimate (log intensity, higher = more binding, comparable within an allelic series) | 13.5 upbm affinity estimate (log intensity, higher = more binding, comparable within an allelic series) | 11.5 upbm affinity estimate (log intensity, higher = more binding, comparable within an allelic series) | 14.1 upbm affinity estimate (log intensity, higher = more binding, comparable within an allelic series) | 11.6 upbm affinity estimate (log intensity, higher = more binding, comparable within an allelic series) | 8.5 upbm affinity estimate (log intensity, higher = more binding, comparable within an allelic series) | 9.51 upbm affinity estimate (log intensity, higher = more binding, comparable within an allelic series) | 11.4 upbm affinity estimate (log intensity, higher = more binding, comparable within an allelic series) | 12.3 upbm affinity estimate (log intensity, higher = more binding, comparable within an allelic series) | 11.2 upbm affinity estimate (log intensity, higher = more binding, comparable within an allelic series) | 8.79 upbm affinity estimate (log intensity, higher = more binding, comparable within an allelic series) | 10.9 upbm affinity estimate (log intensity, higher = more binding, comparable within an allelic series) | 10.3 upbm affinity estimate (log intensity, higher = more binding, comparable within an allelic series) | 9.84 upbm affinity estimate (log intensity, higher = more binding, comparable within an allelic series) | 7.87 upbm affinity estimate (log intensity, higher = more binding, comparable within an allelic series) | 7.87 upbm affinity estimate (log intensity, higher = more binding, comparable within an allelic series) | 12.2 upbm affinity estimate (log intensity, higher = more binding, comparable within an allelic series) | 8.58 upbm affinity estimate (log intensity, higher = more binding, comparable within an allelic series) |  | 
2 | AATTAATG | 12.1 upbm affinity estimate (log intensity, higher = more binding, comparable within an allelic series) | 13.4 upbm affinity estimate (log intensity, higher = more binding, comparable within an allelic series) | 11.8 upbm affinity estimate (log intensity, higher = more binding, comparable within an allelic series) | 14 upbm affinity estimate (log intensity, higher = more binding, comparable within an allelic series) | 11.9 upbm affinity estimate (log intensity, higher = more binding, comparable within an allelic series) | 8.41 upbm affinity estimate (log intensity, higher = more binding, comparable within an allelic series) | 9.48 upbm affinity estimate (log intensity, higher = more binding, comparable within an allelic series) | 11.5 upbm affinity estimate (log intensity, higher = more binding, comparable within an allelic series) | 12.6 upbm affinity estimate (log intensity, higher = more binding, comparable within an allelic series) | 11.4 upbm affinity estimate (log intensity, higher = more binding, comparable within an allelic series) | 9.35 upbm affinity estimate (log intensity, higher = more binding, comparable within an allelic series) | 11.3 upbm affinity estimate (log intensity, higher = more binding, comparable within an allelic series) | 10.7 upbm affinity estimate (log intensity, higher = more binding, comparable within an allelic series) | 10.3 upbm affinity estimate (log intensity, higher = more binding, comparable within an allelic series) | 7.86 upbm affinity estimate (log intensity, higher = more binding, comparable within an allelic series) | 7.83 upbm affinity estimate (log intensity, higher = more binding, comparable within an allelic series) | 12.5 upbm affinity estimate (log intensity, higher = more binding, comparable within an allelic series) | 8.55 upbm affinity estimate (log intensity, higher = more binding, comparable within an allelic series) | 12.1 upbm affinity estimate (log intensity, higher = more binding, comparable within an allelic series) | 10.7 upbm affinity estimate (log intensity, higher = more binding, comparable within an allelic series)
3 | TAATTAAA | 13.1 upbm affinity estimate (log intensity, higher = more binding, comparable within an allelic series) | 13.3 upbm affinity estimate (log intensity, higher = more binding, comparable within an allelic series) | 12.8 upbm affinity estimate (log intensity, higher = more binding, comparable within an allelic series) | 14.1 upbm affinity estimate (log intensity, higher = more binding, comparable within an allelic series) | 11.9 upbm affinity estimate (log intensity, higher = more binding, comparable within an allelic series) | 8.59 upbm affinity estimate (log intensity, higher = more binding, comparable within an allelic series) | 10.6 upbm affinity estimate (log intensity, higher = more binding, comparable within an allelic series) | 11.6 upbm affinity estimate (log intensity, higher = more binding, comparable within an allelic series) | 12.8 upbm affinity estimate (log intensity, higher = more binding, comparable within an allelic series) | 11.9 upbm affinity estimate (log intensity, higher = more binding, comparable within an allelic series) | 10 upbm affinity estimate (log intensity, higher = more binding, comparable within an allelic series) | 11.9 upbm affinity estimate (log intensity, higher = more binding, comparable within an allelic series) | 11.3 upbm affinity estimate (log intensity, higher = more binding, comparable within an allelic series) | 11.1 upbm affinity estimate (log intensity, higher = more binding, comparable within an allelic series) | 8.07 upbm affinity estimate (log intensity, higher = more binding, comparable within an allelic series) | 8.41 upbm affinity estimate (log intensity, higher = more binding, comparable within an allelic series) | 12.6 upbm affinity estimate (log intensity, higher = more binding, comparable within an allelic series) | 8.72 upbm affinity estimate (log intensity, higher = more binding, comparable within an allelic series) | 13.1 upbm affinity estimate (log intensity, higher = more binding, comparable within an allelic series) | 12.1 upbm affinity estimate (log intensity, higher = more binding, comparable within an allelic series)
4 | ATTAATTG | 13 upbm affinity estimate (log intensity, higher = more binding, comparable within an allelic series) | 13.4 upbm affinity estimate (log intensity, higher = more binding, comparable within an allelic series) | 12.3 upbm affinity estimate (log intensity, higher = more binding, comparable within an allelic series) | 14.2 upbm affinity estimate (log intensity, higher = more binding, comparable within an allelic series) | 12.1 upbm affinity estimate (log intensity, higher = more binding, comparable within an allelic series) | 8.48 upbm affinity estimate (log intensity, higher = more binding, comparable within an allelic series) | 9.84 upbm affinity estimate (log intensity, higher = more binding, comparable within an allelic series) | 11.7 upbm affinity estimate (log intensity, higher = more binding, comparable within an allelic series) | 12.7 upbm affinity estimate (log intensity, higher = more binding, comparable within an allelic series) | 11.7 upbm affinity estimate (log intensity, higher = more binding, comparable within an allelic series) | 9.92 upbm affinity estimate (log intensity, higher = more binding, comparable within an allelic series) | 12 upbm affinity estimate (log intensity, higher = more binding, comparable within an allelic series) | 11 upbm affinity estimate (log intensity, higher = more binding, comparable within an allelic series) | 10.5 upbm affinity estimate (log intensity, higher = more binding, comparable within an allelic series) | 8 upbm affinity estimate (log intensity, higher = more binding, comparable within an allelic series) | 8.15 upbm affinity estimate (log intensity, higher = more binding, comparable within an allelic series) | 12.6 upbm affinity estimate (log intensity, higher = more binding, comparable within an allelic series) | 8.67 upbm affinity estimate (log intensity, higher = more binding, comparable within an allelic series) | 12.9 upbm affinity estimate (log intensity, higher = more binding, comparable within an allelic series) | 11.6 upbm affinity estimate (log intensity, higher = more binding, comparable within an allelic series)

Source: paper PMC11006913
